# Measured values published in PubChem BioAssay (NCATS).
# Several values for one entry are separate records, joined by “and”; a condition that tells them apart may be missing. Equal values may be shown once. Records with an inconclusive call do not appear. Where a structure was tested more than once in an assay, its records may differ in their call. Unmarked numbers belong to inactive results. Activity calls are given as the source filed them. The call rests on the fitted dose curve; in most records, active means well fitted inhibition curve with a large enough effect; inconclusive means small, poorly fitted or top-dose-only effect; inactive means flat fitted curve, though single readings scatter.
# Columns and labels:
# CRL-7250 = normal cell line; assay: Cytotoxic Profiling of Annotated Libraries Using Quantitative High-Throughput Screening (AID 1296008); details: Five cell lines viability, CellTiter-Glo ATP luminescence, 48-72 h; max response: stronger effect = lower value; further: potency means the concentration at half of the fitted maximal effect; on max response: on the % scale 0 is the no-effect control and ±100 the full control effect
# In short: (§1)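 Cells exposed to compounds for 48 or 72 hr at 37 degrees Celsius. Viability read as ATP-coupled luminescence with CellTiter-Glo after 10 min at room temperature.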
# HEK293 = assay: as above; details: Five cell lines viability, CellTiter-Glo ATP luminescence, 48-72 h; max response: stronger effect = lower value
# In short: as §1
# KB-3-1 = assay: as above; details: Five cell lines viability, CellTiter-Glo ATP luminescence, 48-72 h; max response: stronger effect = lower value
# In short: as §1
# NIH3T3 = assay: as above; details: Five cell lines viability, CellTiter-Glo ATP luminescence, 48-72 h; max response: stronger effect = lower value
# In short: as §1
# HaCat [1] = assay: as above; details: Five cell lines viability, CellTiter-Glo ATP luminescence, 48-72 h; max response: stronger effect = lower value
# In short: as §1
# HACAT [2] = assay: qHTS assay to identify novel small-molecules to repurpose for Merkel cell carcinoma treatment (AID 1296009); details: MCC and control cell lines, CellTiter-Glo viability, 72 h; at 44.8 µM (top of the series) unless noted
# In short: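 Cells were treated for 72 hr at 37 degree celsius with compounds in 8- or 11-point dose response. Viability was read by CellTiter-Glo luminescence, normalized to no-cell (cytotoxicity) and DMSO controls.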
# Further: nearly all actives have a fitted effect of over 60% in size.
smiles,measurement,setting,value
CCCCC(=O)O[C@]1(C(=O)CO)[C@@H](C)C[C@H]2[C@@H]3CCC4=CC(=O)C=C[C@]4(C)[C@@]3(F)[C@@H](O)C[C@@]21C,outcome,CRL-7250,inactive
same,max response,HEK293,3.05%
same,outcome,KB-3-1,inactive
same,max response,NIH3T3,-1.65%
O=C(Nc1cccc(Nc2ncc(Br)c(NCCc3cnc[nH]3)n2)c1)N1CCCC1,Potency,CRL-7250,4.18 µM (active)
same,Potency,HaCat [1],9.35 µM (active)
same,Potency,KB-3-1,1.32 µM (active)
same,Potency,NIH3T3,4.69 µM (active)
CCOc1cc2ncc(C#N)c(Nc3ccc(OCc4ccccn4)c(Cl)c3)c2cc1NC(=O)C=CCN(C)C,Potency,CRL-7250,1.05 µM (active)
same,Potency,HaCat [1],0.0053 µM (active)
same,max response,KB-3-1,-18.5%
CN(C)CC(=O)N1CCC(c2ccc(NC(=O)c3ncc(C#N)[nH]3)c(C3=CCCCC3)c2)CC1,outcome,CRL-7250,inactive
same,max response,HaCat [1],3.1%
same,outcome,HaCat [1],inactive
same,max response,KB-3-1,3.44% and -16.9%
same,Potency,NIH3T3,0.92 µM (active)
same,max response,NIH3T3,0.938%
same,outcome,HACAT [2],inactive
C#Cc1cccc(Nc2ncnc3cc(OCCOC)c(OCCO)cc23)c1,Potency,CRL-7250,14.8 µM (active)
same,Potency,HEK293,16.6 µM (active)
same,Potency,NIH3T3,20.9 µM (active)
CS(=O)(=O)N1CCc2c(-c3cnc(N)nc3)nc(N3CCOCC3)nc21,Potency,CRL-7250,0.935 µM (active)
same,Potency,HaCat [1],1.16 µM (active)
same,Potency,KB-3-1,4.61 µM (active)
same,Potency,NIH3T3,743 nM (active) and 1.84 µM (active)
CC(C)c1cc(C(C)C)c(CC(=O)NS(=O)(=O)Oc2c(C(C)C)cccc2C(C)C)c(C(C)C)c1,max response,CRL-7250,4.74% and 1.75%
same,max response,HaCat [1],0.698% and -52.4%
same,max response,KB-3-1,0.649%
CCN(CC)CCCCNc1ncc2c(n1)N(C)C(=O)N(c1c(Cl)c(OC)cc(OC)c1Cl)C2,Potency,CRL-7250,14.8 µM (active)
same,Potency,HEK293,2.09 µM (active)
same,max response,KB-3-1,-30%
O=c1[nH]c(=O)n([C@H]2C[C@@H](O)[C@@H](CO)O2)cc1F,Potency,CRL-7250,18.7 µM (active)
same,Potency,HEK293,0.0526 µM (active)
same,Potency,KB-3-1,13.2 µM (active)
same,Potency,NIH3T3,0.0187 µM (active)
CC(=O)O[C@@]12CO[C@H]1C[C@H](O)[C@@]1(C)C(=O)[C@H](O)C3=C(C)[C@@H](OC(=O)C(O)[C@@H](NC(=O)OC(C)(C)C)c4ccccc4)C[C@@](O)([C@@H](OC(=O)c4ccccc4)[C@@H]21)C3(C)C (some centres undefined),max response,CRL-7250,-64.7%
same,max response,HEK293,-90.2%
same,Potency,KB-3-1,0.0526 µM (active)
same,max response,NIH3T3,-88.1%
O=C1CSC(=O)N1C(CCc1ccncc1)COc1ccc(-c2cccc([N+](=O)[O-])c2)cc1 (centres undefined),max response,CRL-7250,-33.8%
same,max response,HaCat [1],-30.8%
same,max response,KB-3-1,-6.99%
same,max response,NIH3T3,-3.92%
N[C@H]1CN(c2c(F)cc3c(=O)c(C(=O)O)cn(C4C[C@@H]4F)c3c2Cl)CC12CC2 (some centres undefined),max response,CRL-7250,-23.8%
same,max response,HEK293,-9.37%
same,max response,KB-3-1,-14.1%
same,outcome,NIH3T3,inactive
CCNC(=O)Nc1ccc(-c2nc3c(c(N4CCOC[C@H]4C)n2)CCN(C2COC2)C3)cc1,Potency,CRL-7250,0.296 µM (active)
same,Potency,HEK293,0.743 µM (active)
same,Potency,KB-3-1,1.32 µM (active)
same,Potency,NIH3T3,5.9 µM (active)
O=C(Nc1nnc(-c2ccco2)o1)c1cc(-c2ccccc2)nc2ccccc12,Potency,CRL-7250,16.6 µM (active)
same,max response,HaCat [1],-46%
Cc1ccc([N+](=O)[O-])cc1S(=O)(=O)N(C)N=Cc1cnc2ccc(Br)cn12,Potency,CRL-7250,0.0187 µM (active)
same,Potency,HEK293,0.0235 µM (active)
same,Potency,KB-3-1,0.0209 µM (active)
same,Potency,NIH3T3,0.0743 µM (active)
COc1cc(OC)cc(-c2ccc3ncc4ccc(=O)n(-c5ccc(N6CCNCC6)c(C(F)(F)F)c5)c4c3c2)c1,Potency,CRL-7250,10.5 µM (active)
same,Potency,HEK293,3.72 µM (active)
same,Potency,NIH3T3,14.8 µM (active)
O=C1NC(=O)C(=Cc2ccc3nccc(-c4ccncc4)c3c2)S1,Potency,CRL-7250,0.0526 µM (active)
same,Potency,HEK293,0.0743 µM (active)
same,Potency,KB-3-1,0.148 µM (active)
same,Potency,NIH3T3,0.209 µM (active)
O=C(Nc1ccc(Oc2ccnc3[nH]ccc23)c(F)c1)c1cccn(-c2ccc(F)cc2)c1=O,max response,CRL-7250,-4.56%
same,max response,HaCat [1],2.4%
same,outcome,HaCat [1],inactive
same,outcome,KB-3-1,inactive
same,outcome,NIH3T3,inactive
same,outcome,HACAT [2],inactive
COc1cc2ncnc(Nc3cccc(Br)c3)c2cc1OC,max response,CRL-7250,-23.5%
same,max response,HEK293,-29.7%
same,outcome,KB-3-1,inactive
same,max response,NIH3T3,-22%
N=c1ccn2c(n1)O[C@H]1[C@@H](O)[C@@H](CO)O[C@H]12,max response,CRL-7250,-13.3%
same,Potency,HEK293,4.18 µM (active)
same,max response,KB-3-1,-23.9%
same,Potency,NIH3T3,3.32 µM (active)
C[C@@H]1CC[C@@]2(OC1)OC1CC3C4CC=C5CC(O)CCC5(C)C4CCC3(C)C1[C@@H]2C (some centres undefined),max response,CRL-7250,-6.42%
same,Potency,HEK293,10.5 µM (active)
same,max response,KB-3-1,-6.71%
same,max response,NIH3T3,-12.1%
COc1ccc(C=Cc2cc(OC)c(OC)c(OC)c2)cc1NC(=O)[C@H](N)CO,Potency,CRL-7250,0.0332 µM (active)
same,max response,HaCat [1],4.22%
same,Potency,KB-3-1,0.003 µM (active)
Cn1cnc(=N)c2[nH]cnc21,Potency,CRL-7250,8.33 µM (active)
same,Potency,HaCat [1],13.2 µM (active)
same,Potency,KB-3-1,10.5 µM (active)
same,Potency,NIH3T3,9.35 µM (active)
CC(C(C)N1CC(=O)NC(=O)C1)N1CC(=O)NC(=O)C1 (centres undefined),outcome,CRL-7250,inactive
same,Potency,HEK293,1.66 µM (active)
same,max response,KB-3-1,-3.89%
Nc1ccn(C2CO[C@H](CO)O2)c(=O)n1 (some centres undefined),max response,CRL-7250,-10.6%
same,max response,HaCat [1],1.07%
same,max response,KB-3-1,6.69%
same,max response,NIH3T3,-8.89%
NS(=O)(=O)OC[C@@H]1C[C@@H](n2ccc3c(N[C@H]4CCc5ccccc54)ncnc32)C[C@H]1O,Potency,CRL-7250,2.64 µM (active)
same,Potency,HEK293,0.526 µM (active)
same,max response,NIH3T3,-27.1%
